CYP2C9 act: increases human cytochrome P450 2C9 activity | 96,000 compounds, 1.4% hits | recombinant CYP2C9, luciferin-H conversion, luminescence; stronger effect = higher value; factor 1 = untreated enzyme, 0 = blocked | AID 1024 | activation factor at 5 µM;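 active means activation factor of 2 or more for CYP2C9 at a 5 µM dose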;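 further: 0 = sulfaphenazole-blocked wells and 1 = vehicle-only wells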
CYP2C9 inhib: blocks human cytochrome P450 2C9 | P11712 | CYP2C9 Supersomes, luciferin-H conversion, luminescence | inhibition, % at 5 µM | 96,000 compounds, 20% hits | AID 777;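 active means blocking of liver enzyme CYP2C9 beyond about 50% at 5 µM, limit read from the data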
CD11b adhes inh: inhibitors of human CD11b/CD18 binding to fibrinogen. P05107+P11215. K562 CD11b/CD18 adhesion to fibrinogen, ATPlite luminescence; Mn2+ added to activate the integrin. inhibition, % at 10 µM. 93,000 compounds, 0.54% hits. AID 1497;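 active means primary inhibition of 50% or more at 10 µM, then 40% or more on retest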
CD11b adhes enh: enhancers of human CD11b/CD18 binding to fibrinogen; P05107+P11215; K562 CD11b/CD18 adhesion to fibrinogen, ATPlite luminescence; activation, % at 10 µM; 93,000 compounds, 0.07% hits;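 active means 10 µM primary screen giving 50% or more activity, confirmed by 40% or more on retest at that dose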
CYP2C19 inh: human CYP2C19 inhibition | P33261 | CYP2C19 Supersomes, luciferin-H EGE luminescence, 30 min | inhibition, % at 5 µM | 96,000 compounds, 21% hits;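 active means CYP2C19 inhibition above a set limit at 5 µM in the primary screen, cut at about 50% in these data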;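 further: plate controls were negative control wells for no effect and 2.5 mM tranylcypromine positive control for full effect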
Target sequence (P33261 whole entry, looked up): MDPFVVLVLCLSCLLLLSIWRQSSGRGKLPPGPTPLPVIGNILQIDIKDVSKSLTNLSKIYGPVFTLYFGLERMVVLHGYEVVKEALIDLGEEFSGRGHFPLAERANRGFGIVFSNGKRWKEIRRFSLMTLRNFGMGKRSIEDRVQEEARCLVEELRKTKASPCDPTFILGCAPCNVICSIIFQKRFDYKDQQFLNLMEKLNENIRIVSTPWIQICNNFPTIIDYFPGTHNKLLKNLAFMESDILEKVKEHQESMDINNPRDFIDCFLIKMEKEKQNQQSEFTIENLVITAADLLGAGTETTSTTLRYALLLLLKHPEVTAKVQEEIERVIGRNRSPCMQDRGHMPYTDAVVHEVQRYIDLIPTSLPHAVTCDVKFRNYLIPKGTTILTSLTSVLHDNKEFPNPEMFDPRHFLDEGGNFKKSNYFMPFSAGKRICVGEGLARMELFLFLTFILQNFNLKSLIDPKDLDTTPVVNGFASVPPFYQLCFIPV
CYP2C19 act: increases human CYP2C19 enzyme activity; P33261; recombinant CYP2C19, luciferin-H EGE luminescence; stronger effect = higher value; 0 = fully inhibited enzyme, 1 = untreated enzyme; activation factor at 5 µM; 96,000 tested, under 10 active;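 active means activation factor of at least 2 at 5 µM in the primary screen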;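 further: 0 = wells with 2.5 mM tranylcypromine and 1 = vehicle-only wells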
* hit, by the source's call; . = no result shown. Rows were chosen to be rich in hits. Some 28% of all compounds tested hit in one or more screens of this group.

SMILES	CYP2C9 act	CYP2C9 inhib	CD11b adhes inh	CD11b adhes enh	CYP2C19 inh	CYP2C19 act
O=C(CSc1nnc(-c2cccnc2)n1-c1ccccc1)N1CCN(c2ccc(F)cc2)CC1	0.4	63.7*	2.7	-1.1	92.0*	0.1
Nc1nonc1C(=O)NCCNS(=O)(=O)c1ccc(Br)cc1	1.1	-13.0	2.1	8.5	60.0*	0.4
COC(=O)c1ccc(CSc2nc3ccccc3[nH]2)o1	0.6	36.1	.	.	81.3*	0.2
NS(=O)(=O)c1ccc(CCNC2CC(=O)N(CCc3ccccc3)C2=O)cc1 (configuration not stated)	1.2	-15.1	-25.0	-3.3	-11.9	1.1
COc1c(F)c(F)c(C(=O)Nc2ccccc2N2CCN(C(C)=O)CC2)c(F)c1F	0.9	7.3	-1.8	54.8	9.2	0.9
c1cc2c(cc1Nc1nc(-c3ccc4c(c3)OCO4)cs1)OCCO2	0.1	87.2*	31.5	-1.2	73.1*	0.3
O=C(CN1CCC(n2nnc3cc(F)ccc32)CC1)N1CCc2ccccc2C1	0.9	14.2	-2.1	0.7	52.2*	0.5
CCOC(=O)C1CCN(C(C(=O)NC2CCCC2)c2ccc(C)cc2)CC1 (configuration not stated)	0.6	41.4	12.5	4.2	8.0	0.9
Cc1cc(C)cc(N(CC(=O)NC2CC3CCC2C3)S(C)(=O)=O)c1 (configuration not stated)	1.2	-24.7	-40.7	4.2	28.5	0.7
COc1ccc(-n2c(Cc3cccn3C)nnc2SCC(=O)Nc2nccs2)cc1	0.4	58.3*	-4.0	0.0	78.1*	0.2
CCN(CC)c1ccc(NC(=O)COC(=O)c2ccc3ccccc3n2)cc1	1	2.2	5.0	-0.4	22.7	0.8
COc1cc(C(=O)OCC(=O)c2cc(C)n(C)c2C)cc(OC)c1OC	2.5*	-148.1	11.8	-3.7	58.5*	0.4
CCOc1cc(C(=O)OCC(=O)NCc2ccco2)cc(OCC)c1OCC	0.4	57.4*	-2.8	-1.4	58.2*	0.4
O=C(c1nc(-c2ccccc2)n(-c2ccccc2)n1)N1CCN(S(=O)(=O)c2ccccc2)CC1	0.3	65.7*	12.8	1.9	11.7	0.9
N#Cc1nc(-c2ccccc2)oc1NCc1ccco1	0.3	74.3*	4.2	1.6	12.9	0.9
CCC(=O)Nc1ccc(NC(=O)CSc2nnnn2C(C)C)cc1	0.3	67.6*	-35.8	-0.4	-1.8	1
CC(=O)Nc1ccc(S(=O)(=O)NCc2ccc(C)cc2)cc1	1	-4.8	5.5	3.0	60.1*	0.4
C=CCn1c(CNc2ccc(C)cc2)nnc1SCC(=O)N/N=C/c1ccc(O)cc1	1	-1.6	-1.9	-5.4	14.2	0.9
COCCN(C(=O)c1csnn1)C(C(=O)NC(C)(C)C)c1cccc(OC)c1 (configuration not stated)	0.9	11.7	-33.7	-0.6	14.6	0.9
Cc1nc(-c2coc3cc(OCC(=O)O)ccc3c2=O)cs1	1.1	-5.1	24.2	-3.2	46.7	0.5
O=C(NCCC1=CCCCC1)C1CCCN(S(=O)(=O)c2cccc3cccnc23)C1 (configuration not stated)	3.9*	-286.2	2.6	1.0	73.3*	0.3
CC1(C)NC(=O)N(CCCCOc2ccc(Cl)cc2)C1=O	0.6	44.5	9.7	-1.2	86.2*	0.1
COc1ccc(-c2c3c(=O)n(C)c(=O)n(C)c3cn2Cc2cccnc2)cc1	0.9	5.3	0.0	-3.3	28.5	0.7
Cc1ccc(N(CC(O)Cn2c3ccccc3c3ccccc32)S(C)(=O)=O)c(C)c1 (configuration not stated)	0.9	5.5	-12.9	0.3	7.9	0.9
Cn1ccnc1C(O)(c1nnc(-c2ccccc2)o1)C(F)(F)F (configuration not stated)	1	-3.6	-12.7	-3.1	-8.0	1.1
SMILES	CYP2C9 act	CYP2C9 inhib	CD11b adhes inh	CD11b adhes enh	CYP2C19 inh	CYP2C19 act
COc1ccc(CC(=O)Nc2c3c(nn2-c2cccc(Cl)c2)CS(=O)(=O)C3)cc1	0.7	27.7	-8.0	0.4	38.1	0.6
CCOc1ccc(NC(=O)c2cn(-c3ccc(OCC)cc3)c(=O)c3cc(OC)c(OC)cc23)cc1	0.6	39.1	-12.2	1.1	19.9	0.8
COc1ccc(CCNC(=O)Cn2c(=O)n(Cc3ccco3)c(=O)c3ccc(Cl)cc32)cc1OC	0.6	42.1	25.8	-0.5	35.4	0.6
O=C1CC(=O)C(n2cncn2)C(c2ccc(Cl)cc2Cl)C1 (configuration not stated)	0.3	74.5*	-11.2	1.4	10.1	0.9
COC(=O)C(O)(NC(=O)NC(C)=O)C(F)(F)F (configuration not stated)	1	-0.1	8.1	-3.2	0.6	1
O=C(O)c1ccccc1OCCOCCOc1ccccc1C(=O)O	1	-4.5	3.4	7.3	-12.2	1.1
CCOc1ccccc1NC(=O)C1CCCN(S(=O)(=O)c2cccc3nsnc23)C1 (configuration not stated)	0.5	53.2*	21.4	0.6	51.7*	0.5
O=C1Nc2ccccc2C12OCCS2 (configuration not stated)	1.2	-15.6	-3.0	-2.1	16.9	0.8
CCCn1c(SCC(=O)Nc2ccccc2-c2ccccc2)nnc1-c1ccoc1C	0.1	87.1*	-6.7	-3.3	81.9*	0.2
O=C1CN(C(=O)COC(=O)CCC(=O)c2ccc3c(c2)OCCO3)c2ccccc2N1	1.1	-10.2	9.3	-1.8	10.7	0.9
CN1C(=O)C2(Nc3ccccc3-c3nc4ccccc4n32)c2ccccc21 (configuration not stated)	0.4	64.4*	-12.0	1.9	71.4*	0.3
Oc1c(C(c2cccs2)N2CCN(c3cccc(Cl)c3)CC2)sc2ncnn12 (configuration not stated)	0.5	53.6*	12.5	-3.6	41.8	0.6
Cc1ccc(S(=O)(=O)N2CCC(C(=O)Nc3ccccc3N3CCCCC3)CC2)cc1	0.1	86.8*	64.6	-0.1	79.7*	0.2
COCCNC(=O)C1(C)Oc2ccccc2NC1=O (configuration not stated)	0.9	11.2	9.1	-4.0	9.5	0.9
COC(=O)c1ccc(NS(=O)(=O)c2ccc(OC)cc2)cc1	0.1	89.1*	-37.2	-0.3	14.0	0.9
Fc1ccc(-c2ccnc(=S)[nH]2)cc1	0.6	43.4	-4.7	1.3	25.1	0.7
CC(C)(C)c1ccc(Oc2cccc(C3CC(=O)C(C4NCCc5ccccc54)C(=O)C3n3cncn3)c2)cc1 (configuration not stated)	0.7	34.0	10.8	0.4	-8.4	1.1
COC(=O)c1ccccc1NC(=O)CN(c1cc(OC)ccc1OC)S(C)(=O)=O	0	97.7*	2.3	-3.8	90.7*	0.1
Cc1ccccc1Nc1nnc(SCC(=O)Nc2ccccc2[N+](=O)[O-])s1	.	.	16.0	8.2	.	.

From PubChem BioAssay
